Test results taken from PubChem BioAssay (Tox21).
The source made the active and inactive calls. Calls come from the whole dose curve.
% is set by controls: 0 for no effect and ±100 for the full control effect; potency is the fitted concentration of half-maximal effect.

Each molecule was assayed against Estrogen receptor (Homo sapiens) (UniProt P03372) (assay: qHTS assay to identify small molecule agonists of the estrogen receptor alpha (ER-alpha) signaling pathway in the presence of an antagonist (AID 1259383; note: nearly all actives have a fitted effect of over 15% in size; for activation: top concentration of the series differs between compounds)). Settings: VM7Luc4E2 cells, ERE-luciferase, +ICI-182,780, 22 h; series mostly up to 92.4 µM; activation: at the top concentration.
Sequence of Estrogen receptor (Homo sapiens) (P03372 whole entry, looked up): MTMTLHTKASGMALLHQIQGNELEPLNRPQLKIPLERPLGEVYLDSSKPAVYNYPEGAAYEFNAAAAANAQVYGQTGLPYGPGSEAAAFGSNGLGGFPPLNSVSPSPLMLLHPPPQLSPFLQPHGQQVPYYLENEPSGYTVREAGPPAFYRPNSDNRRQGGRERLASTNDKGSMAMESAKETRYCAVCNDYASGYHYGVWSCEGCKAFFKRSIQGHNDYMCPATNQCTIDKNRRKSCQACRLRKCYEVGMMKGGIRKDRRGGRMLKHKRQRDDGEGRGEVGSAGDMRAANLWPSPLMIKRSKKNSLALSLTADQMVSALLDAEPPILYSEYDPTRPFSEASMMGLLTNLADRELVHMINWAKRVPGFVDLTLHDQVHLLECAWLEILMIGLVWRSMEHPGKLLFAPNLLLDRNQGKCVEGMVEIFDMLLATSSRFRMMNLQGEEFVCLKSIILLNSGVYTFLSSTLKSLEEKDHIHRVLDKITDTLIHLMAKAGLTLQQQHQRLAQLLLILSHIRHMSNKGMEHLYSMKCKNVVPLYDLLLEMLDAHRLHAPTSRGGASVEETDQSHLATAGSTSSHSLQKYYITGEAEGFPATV
Source text: National Center for Advancing Translational Sciences [NCATS] NIH Chemical Genomics Center [NCGC] U.S. Environmental Protection Agency [EPA] National Institutes of Environmental Health Sciences [NIEHS] National Toxicology Program [NTP] Assay overview: Estrogen receptor (ER), a member of nuclear hormone receptor plays an important role in development, metabolic homeostasis and reproduction. Two subtypes of ER, ER-alpha and ER-beta, have similar expression patterns with some uniqueness in both types. Endocrine disrupting chemicals (EDCs) and their interactions with steroid hormone receptors like ER causes disruption of normal endocrine function. Therefore, it is important to understand the effect of environmental chemicals in ER signaling pathway. For identifying ER agonists, VM7Luc4E2 cell line has been used in the current assay. VM7Luc4E2 cell line (provided by Denison MS, University of California) endogenously expresses full-length ER-alpha and is stably transfected with a plasmid containing four estrogen responsive elements (ERE) upstream of a luciferase reporter gene. This current screening for measuring luciferase reporter gene activity using VM7Luc4E2 cells against Tox21 10K library collection is a confirmation study on agonist mode screening in presence of ER-antagonist (ICI-182,780) at 10.0nM final concentration.
Assay Protocol Summary: VM7Luc4E2 cells were cultured in phenol red free assay medium containing 10% charcoal stripped FBS for 5 days prior to the assay. The cells were dispensed at 4,000 cells in 4uL of assay medium per well into white wall/solid-bottom 1536-well plates (Corning Life Sciences, Corning, NY) using a Multidrop Combi (Thermo Fisher Scientific Inc., Waltham, MA) dispenser. After the assay plates were incubated at 37C and 5% CO2 for 24hr, 1uL of 10.0nM (final concentration) ICI-182,780 or assay buffer was added using two separate tips of Flying Reagent Dispenser (FRD, Aurora Discovery, San Diego, CA). Then 23nL of compounds dissolved in DMSO at 15 concentrations and positive controls or DMSO only was transferred to the assay plates by a Pintool station (Wako, San Diego, CA). The assay plates were incubated at 37C and 5% CO2 for 22hr. For luciferase read, 4uL/well ONE-Glo reagent (Promega Corporation, Madison, WI) was added to each well using FRD and after 30min incubation at room temperature, luminescence signal was measured on ViewLux plate reader (PerkinElmer, Shelton, CT).
In the case of `C=C(C)[C@H]1CN[C@H](C(=O)O)[C@H]1CC(=O)O`, the “activation” value is reported as 0.0808% [at 42.5 µM] (inactive).
In the case of `O=c1[nH]oc2c1CCNC2`, the “activation” value is reported as 0.0874% [at 42.5 µM] (inactive).
For `CCCCCCCCSC(=O)Oc1cc(Cl)nnc1-c1ccccc1`, the “activation” value was -0.286% (inactive).
In the case of `CCCOC(=O)c1cncn1C(C)c1ccccc1` (stereo not given), the “activation” value is reported as -0.651% [at 42.5 µM] (inactive).
In the case of `CS(=O)(=O)c1ccc(C(=O)C2C(=O)CCCC2=O)c(Cl)c1COCC(F)(F)F`, the “activation” value is reported as 0.369% (inactive).
`CCOP(=S)(OCC)Oc1ccc(Cl)cc1Cl` was tested, and the “activation” value was 1.27% (inactive).
With `Clc1ccc(C(Cl)(Cl)Cl)cn1` the “activation” value was -1.35% (inactive).
With `C1CN2CCC1CC2` the “activation” value was 0.908% [at 42.5 µM] (inactive).
In the case of `CCN(CC)C1CCCCC1`, the “activation” value is reported as -1.72% (inactive).
In the case of `COc1cc(CCN)cc(OC)c1OC`, the “activation” value is reported as 0.791% (inactive).
In the case of `COC(=O)c1ccc(CBr)cc1`, the Potency is reported as 12.3 µM (active).
For `CCC(CC)(CNC(=O)CCCO)c1cccc(OC)c1`, the “activation” value was -0.515% [at 42.5 µM] (inactive).
`C=CC1(C)OC(=O)N(c2cc(Cl)cc(Cl)c2)C1=O` (stereo not given) was tested, and the Potency was “inactive”.
In the case of `COc1cc(CC(C)N)cc(OC)c1OC` (stereo not given), the “activation” value is reported as -1.06% (inactive).
`CC[C@@H](CO)NC(=O)[C@@H]1C=C2c3cccc4[nH]cc(c34)C[C@H]2N(C)C1` was tested, and the “activation” value was 0.523% [at 42.5 µM] (inactive).
In the case of `CCSC(=O)Cl`, the “activation” value is reported as -0.878% (inactive).
In the case of `C[C@H](CN1CCOCC1)C(C(=O)N1CCCC1)(c1ccccc1)c1ccccc1`, the “activation” value is reported as -2.68% (inactive).
With `C=C(Cl)CCl` the “activation” value was -0.214% (inactive).
`CN(C)CCN(C)C` was tested, and the “activation” value was -0.137% (inactive).
For `ClCOCCl`, the “activation” value was -0.999% (inactive).
With `Cc1ccc(-c2nc3ccc(C)cn3c2CC(=O)N(C)C)cc1` the “activation” value was 6.88% [at 42.5 µM] (inactive).
For `CC(Cc1ccccc1)NCCn1cnc2c1c(=O)n(C)c(=O)n2C` (stereo not given), the “activation” value was 0.0877% (inactive).
For `NC(=O)CS(=O)C(c1ccccc1)c1ccccc1` (stereo not given), the “activation” value was -1.42% [at 42.5 µM] (inactive).
With `CCCCOC(C)=O` the “activation” value was -0.698% (inactive).
With `CC(O)CCl` (stereo not given) the “activation” value was 0.123% (inactive).
With `S=C=S` the “activation” value was -0.062% (inactive).
With `BrCc1ccc(Br)cc1` the “activation” value was 0.36% (inactive).
For `CC(=O)CN(CC(C)=O)N=O`, the “activation” value was -1.8% (inactive).
In the case of `C(COCC1CO1)OCC1CO1` (stereo not given), the “activation” value is reported as 1.14% (inactive).
For `CCNP(=S)(OC)O/C(C)=C/C(=O)OC(C)C` (stereo not given), the “activation” value was 1.32% (inactive).
`Nc1c(Cl)c(F)nc(OCC(=O)O)c1Cl` was tested, and the “activation” value was 0.0647% (inactive).
With `O=C(NC(=O)c1c(F)cccc1F)Nc1cc(Cl)c(F)c(Cl)c1F` the “activation” value was -0.452% (inactive).
In the case of `O=C(CCl)NCO`, the “activation” value is reported as -0.685% (inactive).
`COP(=O)(OC)O/C(C)=C/C(=O)N(C)C` was tested, and the “activation” value was -0.506% (inactive).
With `CN1C(=O)COc2c(C(=O)NC3CN4CCC3CC4)cc(Cl)cc21` (stereo not given) the “activation” value was -0.883% [at 42.5 µM] (inactive).
For `N#CN`, the “activation” value was -0.959% [at 240 µM] (inactive).
For `O=C(Cl)/C=C/C(=O)Cl`, the “activation” value was -1.07% (inactive).
With `N=C(N)[Se]` the “activation” value was -0.86% (inactive).
With `Clc1nc(Cl)nc(Nc2ccccc2Cl)n1` the “activation” value was -0.818% (inactive).
For `N[C@@H](Cc1ccc(Oc2cc(I)c(O)c(I)c2)c(I)c1)C(=O)O`, the “activation” value was -1.07% [at 42.5 µM] (inactive).
